Hits are enriched below; roughly 3.6% of the tested compounds scored in any of these assays.
MmCpn inh – M. maripaludis TRiC chaperonin inhibition; purified Mm-Cpn ATPase, ADP Transcreener TR-FRET; Potency, µM (top dose mostly 76.9 µM), without a hit: top-dose activity, negative = inhibition, usual class: inhibitors; actives 0.031% (n = 330,000); AID 504842; also: % is scaled to controls: 0 for no effect and ±100 for the full control effect; nearly all actives have a fitted effect of over 80% in size
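Purified archaeal chaperonin (25 nM final) was preincubated with compound for 10 min at 37°C, then ATP (10 uM final) was added for 30 min at 37°C in Tris pH 7.4/KCl/MgCl2/DTT buffer. ADP was quantified by HTRF Transcreener TR-FRET.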
ClpP mod – qHTS Assay for Activators of ClpP; purified B. subtilis ClpP, FRET peptide cleavage, 20 min; Potency, µM (highest dose often 57.5 µM), for inactives: at the highest dose activity change, negative = active; actives 1.9% (n = 340,000); active = well fitted falling curve with a large enough effect; inconclusive = small, poorly fitted or top-dose-only effect; inactive = no such curve, though single readings can be large or run the other way; also: the source files actives as falling curves though it sought activators and does not explain the sign; nearly all actives have a fitted effect of over 65% in size
Target sequence (P80244 whole entry, looked up): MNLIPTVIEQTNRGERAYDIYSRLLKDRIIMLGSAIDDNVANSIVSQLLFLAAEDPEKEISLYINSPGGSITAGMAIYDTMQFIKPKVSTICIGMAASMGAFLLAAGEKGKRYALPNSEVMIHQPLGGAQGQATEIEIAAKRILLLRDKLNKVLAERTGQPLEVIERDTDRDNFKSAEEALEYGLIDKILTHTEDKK
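Buffer: 100 mM Tris/HCl pH8, 100 mM KCl, 0.05% low protease BSA, 2.5% glycerol, 0.01% Tween-20. ClpP 10 microg/mL final; 20 min RT; delta FRET normalized to ADEP and DMSO controls.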
TDP43 rescue – rescues yeast growth from TDP-43 toxicity; TDP-43 expressing yeast growth rescue, BacTiter-Glo, 24 h; Potency, µM (highest dose often 46.1 µM), without a hit: at the top dose growth rescue (activation), actives largely listed as activators; actives 1.8% (n = 410,000); also: % of control where 0% means no effect; nearly all actives have a fitted effect of over 50% in size
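Yeast expressing TDP-43 (pregrown in raffinose, seeded at OD600=0.02 in galactose medium) exposed to compounds 24 hr at 30 deg C. Growth read by BacTiter-Glo luminescence; rescue of toxicity appears as increased signal.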
FUS yeast rescue – FUS proteinopathy suppression in yeast | S. cerevisiae FUS-expressing, growth rescue, OD600, 24 h | Potency, µM (highest dose often 76.6 µM), actives largely listed as activators | actives 0.24% (n = 390,000);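 also: plate controls were DMSO vehicle for no effect and reference control for full effect; nearly all actives have a fitted effect of over 55% in size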
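Toxicity suppression screen in FUS-yeast. Cells induced with 2% galactose, starting OD 0.005, treated 24hr at 30C with compounds at multiple final concentrations; growth by OD600.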
aSyn yeast inh – rescues yeast growth from alpha-synuclein toxicity | Yeast expressing alpha-synuclein, growth rescue, BacTiter-Glo, 24 h | Potency, µM (series often up to 46.1 µM), for the others: top-dose growth rescue (activation), hits mostly activators | actives 0.14% (n = 370,000); also: % of control where 0% means no effect; nearly all actives have a fitted effect of over 65% in size
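Readout is rescue of growth in alpha-synuclein-expressing yeast, so inhibitors of toxicity appear as activators. Growth after 24 hr at 30 deg C in galactose medium is quantified by luminescence.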
Abeta yeast res – A-beta toxicity reversal in yeast; yeast expressing A-beta42, growth rescue, OD600, 48 h; response scale: 0% DMSO, 100% iron-clioquinol control; Potency, µM (highest dose often 46.1 µM), hits mostly activators; actives 0.063% (n = 410,000); also: nearly all actives have a fitted effect of over 55% in size
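Yeast growth medium received pinned compounds, then yeast cells expressing toxic A-beta were added; plates incubated at 30 C for 48 hr. Growth read as absorbance at 600 nm, normalized to DMSO and equimolar FeCl3 plus clioquinol controls.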
* = called active by the depositor. Unless noted, calls follow the shape of the dose curve; as a rule, active = well fitted curve in the direction sought with a large enough effect; inconclusive = small, poorly fitted or top-dose-only effect, or another doubt; inactive = no such curve, though single readings can be large; an effect the other way counts as inactive or inconclusive. Potency is read from the fitted curve at half-maximal effect.

Results for COC(=O)C[C@H]1C=C[C@H](NC(=O)Cc2ccccc2)[C@@H](CO)O1 ?
ClpP mod: -3%; TDP43 rescue: 21%; FUS yeast rescue: inactive; aSyn yeast inh: 3.5µM*; Abeta yeast res: inactive

What do the screens show for `COc1ccc(OC)c(NC(=O)CSc2c3c(nc4cc(Cl)ccc24)CCCC3)c1`?
ClpP mod: 0%; TDP43 rescue: 20µM*; FUS yeast rescue: inactive; Abeta yeast res: inactive

How did Cc1ccc(C)c(NC(=O)CSc2nc(=O)n(Cc3ccncc3)c3c2CCC3)c1 do in these assays?
ClpP mod: -11%; TDP43 rescue: 11%; FUS yeast rescue: inactive; Abeta yeast res: inactive

How did O=C(Nc1ccc(Cl)c(Cl)c1)Nc1ccon1 do in these assays?
MmCpn inh: 3%; ClpP mod: 3%; TDP43 rescue: 35µM*; FUS yeast rescue: inactive; aSyn yeast inh: -31%; Abeta yeast res: inactive

What do the screens show for `COc1ccc(-c2nc(C)c(CCNC(=O)c3ccc(F)c(F)c3)s2)cc1`?
ClpP mod: 4%; TDP43 rescue: inconclusive; FUS yeast rescue: inactive; aSyn yeast inh: 2%; Abeta yeast res: inactive

How did Cc1cc(C)cc(Nc2cc(-c3ccccc3)nc(C)n2)c1 do in these assays?
ClpP mod: -23%; TDP43 rescue: inconclusive; FUS yeast rescue: inactive; Abeta yeast res: inactive

What do the screens show for `O=C(c1ccc(CSc2nc3ccncc3n2Cc2cccc(F)c2)cc1)N1CCCCCC1`?
ClpP mod: -5%; TDP43 rescue: 6%; FUS yeast rescue: inactive; Abeta yeast res: inactive

What do the screens show for `Oc1ccccc1CNc1ccc(Br)cn1`?
MmCpn inh: 1%; ClpP mod: 3.2µM*; TDP43 rescue: 0%; FUS yeast rescue: inactive; aSyn yeast inh: -1%; Abeta yeast res: inactive

Results for COC(=O)c1[nH]c2cccc(OC)c2c1NC(=O)CCN1CCC(C)CC1 ?
MmCpn inh: -4%; ClpP mod: 25µM*; TDP43 rescue: -18%; aSyn yeast inh: -1%; Abeta yeast res: inactive

What do the screens show for `COc1cccc(NC(=O)CSc2nc3c([nH]c4ccccc43)c(=O)n2-c2ccccc2)c1`?
ClpP mod: -20%; TDP43 rescue: inconclusive; FUS yeast rescue: inactive; Abeta yeast res: inactive

Results for CC(C)[C@H]1COCCS(=O)(=O)N1Cc1ccc(Cl)cc1 ?
MmCpn inh: 0%; ClpP mod: 1%; TDP43 rescue: 3%; FUS yeast rescue: inactive; aSyn yeast inh: -10%; Abeta yeast res: inactive

What do the screens show for `CCOC(=O)c1c(NC(=O)c2ccccc2N(C)S(=O)(=O)c2ccccc2)sc2c1CCCC2`?
MmCpn inh: -9%; ClpP mod: 13µM*; TDP43 rescue: 27%; aSyn yeast inh: 11%; Abeta yeast res: inactive

What do the screens show for `COc1ccc([C@H]2CC(=O)C=C(c3ccc(OC)cc3OC)C2)cc1`?
MmCpn inh: -1%; ClpP mod: -3%; TDP43 rescue: 0%; FUS yeast rescue: inconclusive; aSyn yeast inh: 12%; Abeta yeast res: inactive

How did COC(=O)c1sccc1NC(=O)c1ccccc1[N+](=O)[O-] do in these assays?
MmCpn inh: 3%; ClpP mod: -1%; TDP43 rescue: inconclusive; aSyn yeast inh: 1%; Abeta yeast res: inactive

Results for C#CCN(C[C@H]1[C@H](OC(=O)NCc2ccco2)[C@H](OC(=O)NCc2ccco2)C[C@H]2C(=O)N(c3ccccc3)C(=O)[C@@H]12)S(=O)(=O)c1ccc(C)cc1 ?
ClpP mod: -2%; TDP43 rescue: 0%; FUS yeast rescue: 16µM*; aSyn yeast inh: 0%; Abeta yeast res: inactive

Results for O=C(CSc1nc(C2CC2)nc2ccccc12)N1c2ccccc2Sc2ccccc21 ?
MmCpn inh: 0%; ClpP mod: 13µM*; TDP43 rescue: 8%; FUS yeast rescue: inactive; aSyn yeast inh: -15%; Abeta yeast res: inactive

How did Cc1ccc(SCCNC(=O)c2ccc(C)c(S(=O)(=O)Nc3cccc(C)c3)c2)cc1 do in these assays?
MmCpn inh: -3%; ClpP mod: 1%; TDP43 rescue: -9%; FUS yeast rescue: 32µM*; aSyn yeast inh: 20%; Abeta yeast res: inactive

How did Cc1ccc(S(=O)(=O)c2c(N)n(/N=C/c3ccco3)c3nc4ccccc4nc23)cc1 do in these assays?
MmCpn inh: 0%; ClpP mod: 8.9µM*; TDP43 rescue: 14µM*; FUS yeast rescue: inactive; aSyn yeast inh: 1%; Abeta yeast res: inactive

What do the screens show for `COc1ccccc1Cc1nc2ccccc2nc1SCC(=O)Nc1ccccc1C(F)(F)F`?
ClpP mod: 4%; TDP43 rescue: -12%; FUS yeast rescue: inactive; Abeta yeast res: inactive

What do the screens show for `Cc1ccc(C)c(C(=O)CSc2nnnn2-c2cccnc2)c1`?
MmCpn inh: -6%; ClpP mod: 1%; TDP43 rescue: 11µM*; FUS yeast rescue: inactive; aSyn yeast inh: 10%; Abeta yeast res: inactive

What do the screens show for `CCCCCCCCCC[n+]1ccc(/C=C/c2c[nH]c3ccccc23)c2ccccc21`?
ClpP mod: 5%

How did Fc1ccc(N/N=C/c2ccncc2)c(F)c1 do in these assays?
MmCpn inh: 1%; ClpP mod: 22µM*; TDP43 rescue: 16%; aSyn yeast inh: 1%; Abeta yeast res: inactive

What do the screens show for `COc1cc2c(c3oc(-c4ccccc4)cc(=O)c13)C=CC(C)(C)O2`?
ClpP mod: -4%; TDP43 rescue: inconclusive; FUS yeast rescue: inconclusive; aSyn yeast inh: 9%; Abeta yeast res: inactive

Results for Cc1cc(C(=O)CCl)c(C)n1CCc1ccccc1 ?
MmCpn inh: -4%; TDP43 rescue: 10µM*; FUS yeast rescue: inactive; aSyn yeast inh: -11%; Abeta yeast res: inactive

Results for CCOC(=O)c1sc(Nc2nc3c(F)cccc3s2)cc1C ?
MmCpn inh: -4%; ClpP mod: 8.9µM*; TDP43 rescue: 11%; aSyn yeast inh: -8%; Abeta yeast res: inactive

Screening data: PubChem, National Center for Advancing Translational Sciences (NCATS)
